Activity calls are given as the source filed them. Unless noted, no rule for the calls is given here.
Experiments:
[1] = anti-His antibody binders, primary screen, artefact control for SMM control protein annotation, biochemical, small-molecule microarray, 635 nm fluorescence (AID 1128); conditions: anti-His Alexa647 antibody binding, higher = more signal;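 also: score merges feature fluorescence with signal-to-noise for each printed compound spot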
[2] = system: Human papillomavirus type 1a E7 protein (residues 1-88); experiment: HPV1a E7 small-molecule binders, primary screen, biochemical, small-molecule microarray, residues 1-88, 635 nm (AID 1129); conditions: small-molecule microarray binding, fluorescence 635 nm; higher = more signal
[3] = molecular target: Focal adhesion kinase 1 (Homo sapiens) (UniProt Q05397); experiment: small-molecule microarray binders of FAK, primary screen, biochemical, 635/667 nm fluorescence, BSA, DTT (AID 1130); conditions: PTK2 binding, 635 nm fluorescence, higher = more signal;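 also: composite of spot emission at 667 nm and signal to noise over triplicate slides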
[4] = system: Fibrinogen (Alexa647-labelled); experiment: fibrinogen binders on compound microarrays, profiling panel, artefact control for SMM control-protein annotation, biochemical, small-molecule microarray, 635/667 nm fluorescence (AID 1131); conditions: fibrinogen-A647 binding fluorescence, higher = more signal;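 also: z-score merges 667 nm fluorescence with per-spot signal-to-noise over triplicate slides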
[5] = molecular target: Follistatin (Homo sapiens) (UniProt P19883); experiment: follistatin binders on small-molecule microarrays, primary screen, biochemical, small-molecule microarray, 635/667 nm fluorescence (AID 1132); conditions: FST binding, 635 nm fluorescence, higher = more signal
[6] = molecular target: Fibroblast growth factor 2 (Homo sapiens) (UniProt P09038); experiment: FGF2 binders on small-molecule microarrays, primary screen, biochemical, small-molecule microarray, 635/667 nm fluorescence (AID 1133); conditions: small-molecule microarray binding, FGF2, fluorescence 635/667; higher = more signal
[7] = mitochondrial membrane potential change in A549 cells, profiling panel, cell-based, JC-1 fluorescence, basal, 24 h, 100 nL (AID 1138); conditions: higher = more signal;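 also: A549 lung adenocarcinoma cells under basal conditions with no added stimulus; test concentration not given here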
Lefty1 = Lefty1 binders on small-molecule microarrays, primary screen, biochemical, small-molecule microarray, 635/667 nm fluorescence (AID 1139); conditions: small-molecule microarray binding, fluorescence 635/667; higher = more signal
[8] = system: wheat germ agglutinin (Triticum aestivum), Alexa647-labelled; experiment: wheat germ agglutinin binders on compound microarrays, profiling panel, artefact control for SMM control-protein annotation, biochemical, small-molecule microarray, 635/667 nm fluorescence (AID 1140); conditions: WGA-A647 binding, 635 nm fluorescence, higher = more signal;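 also: score merges 667 nm feature emission with signal to noise over triplicate slides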
[9] = molecular target: Luciferin 4-monooxygenase (Photinus pyralis) (UniProt P08659); experiment: firefly luciferase enzyme inhibitors, primary screen, biochemical, luminescence, purified enzyme, 2006 set (AID 1141); conditions: SteadyGlo luminescence, 30 min, higher = more signal, called active from +8 up or from −8 down;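 also: cell-free assay with purified firefly luciferase at 100 ng per well in PBS; test concentration not given here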
[10] = system: Wnt5a (protein binding on small-molecule microarray); experiment: Wnt5a binders on small-molecule microarray, primary screen, biophysical, 635/667 nm fluorescence (AID 1142); conditions: 635 nm fluorescence, higher = more signal;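 also: fluorescence read at 667 nm with signal to noise per printed feature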
[11] = cell viability in Huh7 cells, primary screen, cytotoxicity control for HCV replication inhibitor project, CellTiter-Glo luminescence, basal, 48 h (AID 1143); conditions: Huh7 HCV replicon, higher = more signal, called active from +8 up or from −8 down;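 also: Huh7 hepatoma cells carrying a hepatitis C replication reporter with no stimulus; test concentration not given here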
[12] = P. aeruginosa biofilm formation inhibitors, primary screen, PAO1 strain, BacTiter-Glo luminescence, LB-PBS (AID 1144); conditions: 12 h, higher = more signal
[13] = CREB reporter modulators without forskolin, primary screen, cell-based, PC12, CRE-LacZ reporter, unstimulated (AID 1145); conditions: no forskolin, luminescence, 4.5 h, higher = more signal, called active from +8 up or from −8 down
[14] = CREB reporter modulators under forskolin, primary screen, cell-based, PC12, CRE-LacZ reporter, forskolin-stimulated (AID 1146); conditions: luminescence, 4.5 h, higher = more signal, called active from +8 up or from −8 down;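 also: PC12 cells with 6xCRE LacZ reporter stimulated by forskolin 10 µM; beta-galactosidase reporter signal reflecting CREB driven transcription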
[15] = molecular target: Streptavidin (Streptomyces avidinii) (UniProt P22629); experiment: streptavidin binders on small-molecule microarray, primary screen, artefact control for SMM compound annotation, biophysical, 635/667 nm fluorescence (AID 1147); conditions: streptavidin binding, higher = more signal;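 also: signal reflects streptavidin binding to arrayed compounds as a control protein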
[16] = small-molecule binders of probe aInhba, primary screen, biochemical, small-molecule microarray, 635/667 nm fluorescence (AID 1148); conditions: higher = more signal;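 also: score merges 667nm spot fluorescence with signal-to-noise for antibody binding to printed compounds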
Torsin-1A (Homo sapiens) [17] = molecular target: Torsin-1A (Homo sapiens) (UniProt O14656); experiment: torsin A binders from cell lysate, primary screen, small-molecule microarray, wild-type, 635/667 nm (AID 1149); conditions: COS7 hTOR1A-WT lysate, 635 nm fluorescence, higher = more signal
Torsin-1A (Homo sapiens) [18] = molecular target: Torsin-1A (Homo sapiens) (UniProt O14656); experiment: small-molecule binders of mutant TOR1A in lysate, primary screen, cell lysate, small-molecule microarray, COS7 lysate, 635/667 nm fluorescence (AID 1150); conditions: COS7 hTOR1A mutant lysate, 635 nm fluorescence, higher = more signal;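 also: score pools 667 nm emission and signal to noise measuring lysate protein binding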
[19] = system: Sonic hedgehog protein (Shh); experiment: small-molecule binders of Shh protein, primary screen, biochemical, small-molecule microarray, 635/667 nm fluorescence (AID 1151); conditions: small-molecule microarray binding, 635 nm fluorescence; higher = more signal;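 also: Shh protein binding to compounds spotted on small-molecule microarray slides; score combines spot fluorescence intensity with signal-to-noise across triplicate slides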

Sequence of Follistatin (Homo sapiens) (P19883 whole entry, looked up): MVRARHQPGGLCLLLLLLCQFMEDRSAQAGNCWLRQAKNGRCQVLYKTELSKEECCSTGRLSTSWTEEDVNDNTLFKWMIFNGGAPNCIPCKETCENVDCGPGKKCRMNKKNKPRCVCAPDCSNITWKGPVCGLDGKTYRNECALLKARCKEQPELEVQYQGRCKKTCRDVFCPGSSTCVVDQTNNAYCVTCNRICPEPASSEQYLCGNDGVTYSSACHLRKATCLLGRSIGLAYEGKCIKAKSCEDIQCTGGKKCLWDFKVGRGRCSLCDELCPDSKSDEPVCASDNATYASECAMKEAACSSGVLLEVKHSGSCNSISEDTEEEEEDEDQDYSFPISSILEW
Sequence of Streptavidin (Streptomyces avidinii) (P22629 whole entry, looked up): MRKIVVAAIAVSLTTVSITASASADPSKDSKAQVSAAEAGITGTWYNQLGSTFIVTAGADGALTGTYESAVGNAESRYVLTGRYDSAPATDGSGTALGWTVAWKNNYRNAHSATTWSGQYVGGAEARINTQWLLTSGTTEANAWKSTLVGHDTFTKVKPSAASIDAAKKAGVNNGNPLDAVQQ
Sequence of Luciferin 4-monooxygenase (Photinus pyralis) (P08659 whole entry, looked up): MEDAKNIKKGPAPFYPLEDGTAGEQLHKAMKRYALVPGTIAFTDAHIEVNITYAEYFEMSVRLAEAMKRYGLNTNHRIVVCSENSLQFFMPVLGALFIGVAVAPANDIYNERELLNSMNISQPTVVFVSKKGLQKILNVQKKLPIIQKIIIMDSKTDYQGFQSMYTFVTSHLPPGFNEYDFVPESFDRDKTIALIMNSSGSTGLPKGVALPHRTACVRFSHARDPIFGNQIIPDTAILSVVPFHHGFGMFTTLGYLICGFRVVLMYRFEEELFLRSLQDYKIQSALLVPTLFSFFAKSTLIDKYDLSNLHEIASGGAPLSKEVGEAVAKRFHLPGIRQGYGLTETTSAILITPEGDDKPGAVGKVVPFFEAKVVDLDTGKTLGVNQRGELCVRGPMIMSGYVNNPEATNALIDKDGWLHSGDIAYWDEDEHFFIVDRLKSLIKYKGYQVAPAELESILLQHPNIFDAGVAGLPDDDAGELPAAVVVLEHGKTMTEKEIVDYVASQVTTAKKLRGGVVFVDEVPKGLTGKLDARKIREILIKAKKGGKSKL
Sequence of Torsin-1A (Homo sapiens) (O14656 whole entry, looked up): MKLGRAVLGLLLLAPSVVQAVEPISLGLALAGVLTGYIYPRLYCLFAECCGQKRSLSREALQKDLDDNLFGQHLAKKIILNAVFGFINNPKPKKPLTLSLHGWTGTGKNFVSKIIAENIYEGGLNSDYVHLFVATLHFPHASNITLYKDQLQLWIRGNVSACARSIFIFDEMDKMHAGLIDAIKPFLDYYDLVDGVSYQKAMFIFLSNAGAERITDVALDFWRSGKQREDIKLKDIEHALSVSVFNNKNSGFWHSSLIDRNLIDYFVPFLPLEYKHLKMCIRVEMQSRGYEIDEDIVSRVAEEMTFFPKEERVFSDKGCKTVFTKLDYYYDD
Sequence of Fibroblast growth factor 2 (Homo sapiens) (P09038 whole entry, looked up): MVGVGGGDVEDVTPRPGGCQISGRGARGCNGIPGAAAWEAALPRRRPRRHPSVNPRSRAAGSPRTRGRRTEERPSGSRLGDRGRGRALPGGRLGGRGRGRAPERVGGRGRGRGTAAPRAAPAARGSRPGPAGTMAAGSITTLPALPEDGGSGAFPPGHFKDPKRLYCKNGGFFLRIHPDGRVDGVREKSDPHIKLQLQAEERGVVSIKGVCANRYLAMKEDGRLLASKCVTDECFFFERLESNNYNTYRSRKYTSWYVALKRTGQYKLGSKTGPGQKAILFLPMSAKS
Sequence of Focal adhesion kinase 1 (Homo sapiens) (Q05397 whole entry, looked up): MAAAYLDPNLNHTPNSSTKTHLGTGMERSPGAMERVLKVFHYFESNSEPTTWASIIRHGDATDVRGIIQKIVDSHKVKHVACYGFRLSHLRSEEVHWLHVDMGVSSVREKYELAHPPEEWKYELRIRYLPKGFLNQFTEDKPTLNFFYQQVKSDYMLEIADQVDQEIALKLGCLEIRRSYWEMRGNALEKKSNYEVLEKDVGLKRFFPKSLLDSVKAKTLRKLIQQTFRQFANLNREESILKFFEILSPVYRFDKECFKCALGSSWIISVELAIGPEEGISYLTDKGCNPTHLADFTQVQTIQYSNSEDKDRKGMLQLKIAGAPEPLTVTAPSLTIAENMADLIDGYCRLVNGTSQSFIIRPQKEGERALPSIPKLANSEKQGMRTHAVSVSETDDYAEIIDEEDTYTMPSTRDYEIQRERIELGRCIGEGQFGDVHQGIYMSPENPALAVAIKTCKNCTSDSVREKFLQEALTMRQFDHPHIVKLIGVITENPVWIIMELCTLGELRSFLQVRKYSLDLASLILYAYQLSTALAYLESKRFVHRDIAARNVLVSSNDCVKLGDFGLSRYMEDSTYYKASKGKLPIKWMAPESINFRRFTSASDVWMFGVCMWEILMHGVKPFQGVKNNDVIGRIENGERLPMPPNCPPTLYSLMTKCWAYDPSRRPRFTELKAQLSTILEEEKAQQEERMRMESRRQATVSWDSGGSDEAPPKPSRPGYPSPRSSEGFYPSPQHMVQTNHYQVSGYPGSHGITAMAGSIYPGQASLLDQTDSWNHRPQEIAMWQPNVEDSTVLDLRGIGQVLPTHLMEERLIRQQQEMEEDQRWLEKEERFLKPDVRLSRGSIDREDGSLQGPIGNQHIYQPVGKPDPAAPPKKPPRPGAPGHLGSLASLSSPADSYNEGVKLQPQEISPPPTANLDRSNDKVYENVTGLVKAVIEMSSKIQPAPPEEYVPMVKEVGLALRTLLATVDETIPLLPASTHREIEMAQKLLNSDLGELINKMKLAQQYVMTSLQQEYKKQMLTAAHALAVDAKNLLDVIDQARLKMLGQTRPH

Structure (SMILES)	composite z-score [1]	composite z-score [2]	composite z-score [3]	composite z-score [4]	composite z-score [5]	composite z-score [6]	z-score [7]	composite z-score (Lefty1)	composite z-score [8]	z-score [9]	composite z-score [10]	z-score [11]	z-score [12]	z-score [13]	z-score [14]	composite z-score [15]	composite z-score [16]	composite z-score (Torsin-1A (Homo sapiens) [17])	composite z-score (Torsin-1A (Homo sapiens) [18])	composite z-score [19]
COc1cc(NN2C(C(O)c3cc(OC)c(OC)c(OC)c3)C=CC3C(=O)N(C)C(=O)C32)cc(OC)c1OC (stereo not given)	0.661	1.07	0.368	0.169	0.67	0.0023	1.38	0.289	0.694	0.229 (inactive)	-0.019	-0.0088 (inactive)	-0.792 (inactive)	0.243 (inactive)	0.445 (inactive)	0.853	-0.0336	0.434	0.459	0.0774
COC(=O)[C@@]1(Cc2ccc(F)cc2)[C@H]2c3cc(C(=O)N(C)C)n(Cc4ccc(OC(F)(F)F)cc4)c3C[C@H]2CN1C(=O)c1ccccc1	0.348	0.626	0.0291	0.572	0.216	0.016	0.561	-0.182	0.341	1.6 (inactive)	0.0007	0.875 (inactive)	-0.362 (inactive)	0.397 (inactive)	0.391 (inactive)	0.686	0.0633	0.296	0.569	-0.817
CCN(CC)c1ccc(N2CC=CC34O[C@@H]5/C=C\CCCOC(=O)C5[C@H]3C(=O)N(C(C)CO)[C@@H]4C2=O)cc1 (stereo not given in full)	-0.556	-0.107	-0.294	-0.158	0.077	0.305	1.18	-0.0464	-0.0344	-1.38 (inactive)	-0.367	0.307 (inactive)	-1.6 (inactive)	1.01 (inactive)	-0.695 (inactive)	-0.245	-0.0986	-0.428	-0.539	1.19
COc1cccc(C)c1NC(=O)O[C@H]1[C@H](OC(=O)Nc2ccc3c(c2)OCO3)[C@@H](OC(=O)Nc2ccc3c(c2)OCO3)[C@@H](OC)O[C@@H]1CO	0.4	1.25	1.09	0.988	1.28	0.887	-0.588	1.28	1.15	-5.18 (inactive)	0.648	-1.19 (inactive)	0.0488 (inactive)	1.45 (inactive)	-0.424 (inactive)	1.3	0.0319	1.11	1.19	1.54
C=CC[C@@]1(C(=O)NCCCOC)N=C(c2ccc(OCCCO)cc2)O[C@@H]1c1ccccc1	2.85	1.19	0.166	-0.273	1.3	0.594	0.565	-0.476	0.471	-0.589 (inactive)	0.452	-1.92 (inactive)	0.305 (inactive)	1.51 (inactive)	-0.68 (inactive)	0.428	0.771	0.478	1.3	-0.499
CS(=O)(=O)CCOC(=O)C1=CC(CCCO)=CC(c2ccc(CN3CCCC3)cc2)N(Cc2sc3ccccc3c2Cl)C=C1C(=O)OCCS(C)(=O)=O (stereo not given)	2.17	1.18	0.45	1	0.526	1.21	2.31	0.722	1.31	-1.57 (inactive)	0.689	-1.29 (inactive)	1.13 (inactive)	2.08 (inactive)	0.274 (inactive)	2.48	0.794	1.4	2.18	1.18
CC(C)N1C(=O)C[C@@](C(=O)O)(c2ccc([N+](=O)[O-])cc2)[C@H]1c1ccc(CO)cc1	0.0886	-0.619	-0.0404	-1.14	-0.82	-0.798	0.993	-1.12	-0.76	-1.03 (inactive)	-0.0691	0.034 (inactive)	1.17 (inactive)	0.441 (inactive)	-0.303 (inactive)	-0.923	-0.0288	-0.254	-0.0237	-0.878
COc1cc2c(cc1O)C=[N+](Cc1sc3ccccc3c1Cl)CC2	0.505	0.0341	-0.292	0.257	0.609	0.182	-0.571	0.0893	0.311	0.5 (inactive)	-0.245	-2.33 (inactive)	0.206 (inactive)	-0.348 (inactive)	0.982 (inactive)	0.0042	-0.0308	0.166	0.276	0.66
COC(=O)[C@@]1(Cc2ccc(OC)cc2)[C@H]2c3cc(C(=O)N(C)C)n(Cc4ccc(OC(F)(F)F)cc4)c3C[C@H]2CN1C(=O)c1ccccc1	-0.399	0.299	1.14	0.808	-0.295	-0.555	0.517	-0.878	0.0102	0.86 (inactive)	-0.223	-2.6 (inactive)	0.043 (inactive)	4.4 (inactive)	74 (active)	0.539	0.185	-0.178	0.555	-0.955

From PubChem BioAssay
